From PubChem BioAssay (Tox21)
Values joined by “and” are separate entries in the source; they are usually repeats but may differ in a detail not shown here. Equal values may be shown once. A number with no mark means an inactive call. Inconclusive results are not listed. Where a call stands in place of a potency, no number is given. Active and inactive are the calls of the source. Unless noted, calls come from the whole dose curve; as a rule, active = well fitted curve in the direction sought with a large enough effect in the repeat runs; inconclusive = weak or mixed curves; inactive = no such curve, though single readings can be large; an effect the other way counts as inactive or inconclusive.

Columns and labels:
[1] = A CellTox Green Cytotoxicity Assay to monitor cytotoxicity in HEK293 cells - 32 hour (AID 1224881); note: nearly all actives have a fitted effect of over 40% in size; note: potency is the fitted concentration of half-maximal effect
Method in brief: (§1)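 Each value comes from one timepoint of a single continuous run in which HEK293 cells with CellTox Green were exposed to compound for up to 40 h at 37 C, dye fluorescence rising with cell death.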

[2] = A CellTox Green Cytotoxicity Assay to monitor cytotoxicity in HepG2 cells - 0 hour (AID 1224882); note: nearly all actives have a fitted effect of over 35% in size
Method in brief: (§2)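 Continuous culture of HepG2 cells with a membrane-impermeant DNA dye; rising fluorescence marks dead cells. Compound exposure lasted up to 40 h at 37 C, with reads every 8 h from 0 h.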

[3] = A CellTox Green Cytotoxicity Assay to monitor cytotoxicity in HepG2 cells - 32 hour (AID 1224883); note: nearly all actives have a fitted effect of over 50% in size; note: potency is the fitted concentration of half-maximal effect
Method in brief: as §2

[4] = A CellTox Green Cytotoxicity Assay to monitor cytotoxicity in HEK293 cells - 8 hour (AID 1224884); note: nearly all actives have a fitted effect of over 35% in size; note: potency is the fitted concentration of half-maximal effect
Method in brief: as §1

[5] = qHTS RealTime-Glo MT Cell Viability Assay in HepG2 cells - 16 hour (AID 1224885); note: nearly all actives have a fitted effect of over 50% in size; note: potency is the fitted concentration of half-maximal effect
Method in brief: (§3)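 Luminescence read-out: viable HepG2 cells reduce a prosubstrate to a NanoLuc substrate, giving a signal proportional to live cell number. Reads taken at 0, 8, 16, 24, 32 and 40 h of compound exposure at 37 C.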

[6] = qHTS RealTime-Glo MT Cell Viability Assay in HEK293 cells - 24 hour (AID 1224886); note: nearly all actives have a fitted effect of over 50% in size; note: potency is the fitted concentration of half-maximal effect
Method in brief: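 Nonlytic real-time viability readout: viable cells convert prosubstrate to NanoLuc substrate, giving luminescence proportional to live cell number. HEK293, 600 cells/well, compound added after 5 h, continuous culture at 37 C.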

[7] = qHTS RealTime-Glo MT Cell Viability Assay in HEK293 cells - 8 hour (AID 1224887); note: nearly all actives have a fitted effect of over 50% in size; note: potency is the fitted concentration of half-maximal effect
Method in brief: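 qHTS format; HEK293 cells with NanoLuc/prosubstrate reagent, 37 C/5% CO2 for 5 h pre-dosing; compounds 23 nL in DMSO; luminescence at each time point reflects viable cells.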

[8] = A CellTox Green Cytotoxicity Assay to monitor cytotoxicity in HEK293 cells - 16 hour (AID 1224888); note: nearly all actives have a fitted effect of over 35% in size; note: potency is the fitted concentration of half-maximal effect
Method in brief: as §1

[9] = qHTS RealTime-Glo MT Cell Viability Assay in HepG2 cells - 0 hour (AID 1224889); note: nearly all actives have a fitted effect of over 50% in size
Method in brief: as §3

[10] = A CellTox Green Cytotoxicity Assay to monitor cytotoxicity in HepG2 cells - 8 hour (AID 1224890); note: nearly all actives have a fitted effect of over 45% in size; note: potency is the fitted concentration of half-maximal effect
Method in brief: as §2

[11] = qHTS assay to identify small molecule antagonists of the estrogen receptor alpha (ER-alpha) signaling pathway using the BG1 cell line in the presence of 0.1 nM 17-beta-estradiol - cell viability counter screen (AID 1259241); note: nearly all actives have a fitted effect of over 40% in size; note: potency is the fitted concentration of half-maximal effect
Method in brief: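 The cell line endogenously expresses full-length ER-alpha and carries four EREs driving luciferase. Cells are cultured 5 days hormone-free, treated 22 hr with compounds and 0.1 nM estradiol, then viability is read by fluorescence.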

[12] = qHTS assay to identify small molecule antagonists of the androgen receptor (AR) signaling pathway using the MDA cell line in the presence of 0.5 nM R1881 - cell viability counter screen (AID 1259242); note: nearly all actives have a fitted effect of over 45% in size; note: potency is the fitted concentration of half-maximal effect
Method in brief: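 Fluorescence from CellTiter-Fluor, which reports protease activity of live cells, was read 30 min after reagent addition to MDA-kb2 cells that had been incubated 16 hr with compound and 0.5 nM R1881.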

[13] = target: Androgen receptor (Homo sapiens) (UniProt P10275); assay: qHTS assay to identify small molecule antagonists of the androgen receptor (AR) signaling pathway using the MDA cell line in the presence of 0.5 nM R1881 (AID 1259243); note: nearly all actives have a fitted effect of over 50% in size; note: potency is the fitted concentration of half-maximal effect
Method in brief: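 Inhibition of R1881 (0.5 nM final) induced reporter signal was measured in human MDA-kb2 cells; note the MMTV promoter also responds to GR. Exposure lasted 16 hr at 37C.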

[14] = qHTS assay to identify small molecule HDAC inhibitors (AID 1259364); note: nearly all actives have a fitted effect of over 45% in size; note: potency is the fitted concentration of half-maximal effect
Method in brief: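 Endogenous HDAC class I/II activity was measured in wild-type HCT-116 cells by HDAC-Glo luminescence after 2 h compound treatment.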

[15] = qHTS assay to identify small molecule HDAC inhibitors - cell viability counter screen (AID 1259365); note: nearly all actives have a fitted effect of over 50% in size; note: potency is the fitted concentration of half-maximal effect
Method in brief: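 Viability readout: CellTiter-Glo luminescence. Wild-type HCT-116 cells, 2hr compound treatment following overnight attachment at 37 C.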

[16] = qHTS assay to identify small molecule agonists of the sonic hedgehog signaling (Shh) pathway - cell viability counter screen (AID 1259366); note: nearly all actives have a fitted effect of over 50% in size; note: potency is the fitted concentration of half-maximal effect
Method in brief: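 Viability measured fluorometrically (CellTiter-Fluor, 1hr, 37C) in 3T3 Gli1-Luc reporter cells after 23hr compound exposure within a 24hr incubation at 37C/5% CO2.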

[17] = qHTS assay to identify small molecule antagonists of the sonic hedgehog signaling (Shh) pathway - cell viability counter screen (AID 1259367); note: nearly all actives have a fitted effect of over 55% in size; note: potency is the fitted concentration of half-maximal effect
Method in brief: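 Using CellTiter-Fluor, viability of Gli1-Luc reporter 3T3 cells is read by fluorescence in the wells used for the Shh luciferase assay. Treatment lasts 23 hr with conditioned medium, then reagent 1 hr at 37C.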

[18] = qHTS assay to identify small molecule agonists of the sonic hedgehog signaling (Shh) pathway (AID 1259368; calls by dose curve;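 note: NIH/3T3-derived 3T3Gli1-Luc cells carrying a stable Gli1-driven firefly luciferase reporter; series mostly up to about 92 µM; nearly all actives have a fitted effect of over 15% in size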)
Method in brief: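 Luminescent signal was taken as a measure of Gli1-controlled luciferase expression in stably transfected NIH/3T3-derived cells that had been treated for 24 hr with compounds delivered in DMSO.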

[19] = target: Estrogen receptor (Homo sapiens) (UniProt P03372); assay: qHTS assay to identify small molecule antagonists of the estrogen receptor alpha (ER-alpha) signaling pathway using the BG1 cell line in the presence of 0.1 nM 17-beta-estradiol (AID 1259244); note: nearly all actives have a fitted effect of over 50% in size; note: potency is the fitted concentration of half-maximal effect
Method in brief: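 Quantitative high-throughput screen in VM7Luc4E2 cells: compound plus 0.1 nM E2 (final), 22 h, 37C, 5% CO2; ONE-Glo added, 30 min room temperature, luminescence measured.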

[20] = qHTS assay to identify small molecule phospholipidosis (PLD) inducers (AID 1259344; active = well fitted curve in the direction sought with a large enough effect; an effect the other way counts as inactive or inconclusive)
Method in brief: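 Fluorescent phospholipid staining (LipidTOX Red) measured by automated microscopy in fixed HepG2 cells after 24 h treatment; nuclei counterstained with Hoechst 33342; amiodarone as reference inducer.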

Chain of Estrogen receptor (Homo sapiens) (P03372 whole entry, looked up): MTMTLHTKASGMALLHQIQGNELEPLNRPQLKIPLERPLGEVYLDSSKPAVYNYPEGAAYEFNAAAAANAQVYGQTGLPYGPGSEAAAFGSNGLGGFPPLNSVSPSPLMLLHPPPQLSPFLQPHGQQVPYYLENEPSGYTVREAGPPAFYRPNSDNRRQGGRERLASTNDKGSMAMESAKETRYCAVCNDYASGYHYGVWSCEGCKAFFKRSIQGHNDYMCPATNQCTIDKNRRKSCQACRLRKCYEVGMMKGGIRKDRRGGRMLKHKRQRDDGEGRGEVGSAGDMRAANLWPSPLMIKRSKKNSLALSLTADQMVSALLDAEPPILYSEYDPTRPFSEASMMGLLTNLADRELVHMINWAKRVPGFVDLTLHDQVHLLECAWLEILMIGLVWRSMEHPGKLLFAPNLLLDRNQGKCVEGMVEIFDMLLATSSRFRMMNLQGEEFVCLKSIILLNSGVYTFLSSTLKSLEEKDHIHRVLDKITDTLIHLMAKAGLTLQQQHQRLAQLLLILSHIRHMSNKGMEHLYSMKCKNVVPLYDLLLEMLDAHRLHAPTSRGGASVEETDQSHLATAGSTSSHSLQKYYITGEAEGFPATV
Chain of Androgen receptor (Homo sapiens) (P10275 whole entry, looked up): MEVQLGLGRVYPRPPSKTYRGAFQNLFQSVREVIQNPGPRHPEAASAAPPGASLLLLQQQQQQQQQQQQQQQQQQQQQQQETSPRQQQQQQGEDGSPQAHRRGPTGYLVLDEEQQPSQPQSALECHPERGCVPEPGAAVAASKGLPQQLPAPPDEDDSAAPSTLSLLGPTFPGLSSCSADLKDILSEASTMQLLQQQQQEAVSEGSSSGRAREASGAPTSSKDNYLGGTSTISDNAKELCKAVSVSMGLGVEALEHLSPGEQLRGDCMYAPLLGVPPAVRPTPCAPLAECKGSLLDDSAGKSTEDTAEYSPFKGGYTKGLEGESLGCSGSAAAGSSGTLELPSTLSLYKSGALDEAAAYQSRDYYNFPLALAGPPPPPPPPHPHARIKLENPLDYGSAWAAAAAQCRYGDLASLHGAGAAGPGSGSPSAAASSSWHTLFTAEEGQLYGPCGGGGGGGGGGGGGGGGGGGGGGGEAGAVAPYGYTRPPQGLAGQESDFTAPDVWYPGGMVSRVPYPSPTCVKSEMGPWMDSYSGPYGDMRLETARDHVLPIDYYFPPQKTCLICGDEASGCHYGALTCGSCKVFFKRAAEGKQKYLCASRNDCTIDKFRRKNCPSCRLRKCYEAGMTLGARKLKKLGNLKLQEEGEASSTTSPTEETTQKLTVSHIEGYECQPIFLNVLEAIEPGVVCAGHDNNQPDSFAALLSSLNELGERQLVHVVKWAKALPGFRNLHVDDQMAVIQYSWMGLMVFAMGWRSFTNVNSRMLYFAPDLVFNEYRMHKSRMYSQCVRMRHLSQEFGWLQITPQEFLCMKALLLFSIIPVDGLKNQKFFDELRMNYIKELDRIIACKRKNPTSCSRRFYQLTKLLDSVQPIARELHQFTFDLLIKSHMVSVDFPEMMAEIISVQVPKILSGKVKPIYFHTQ

Compound | Potency [1] | Potency [2] | Potency [3] | Potency [4] | Potency [5] | Potency [6] | Potency [7] | Potency [8] | Potency [9] | Potency [10] | Potency [11] | Potency [12] | Potency [13] | Potency [14] | Potency [15] | Potency [16] | Potency [17] | Potency [18] | Potency [19] | Potency [20]
OC[C@H]1O[C@H](O[C@H]2O[C@H](CO)[C@@H](O)[C@H](O)[C@H]2O)[C@H](O)[C@@H](O)[C@@H]1O | inactive | inactive | inactive | inactive | inactive | inactive | inactive | inactive | inactive | inactive | inactive | inactive | inactive | inactive | inactive | inactive | inactive | inactive | – | –
Cc1ccc(C)cc1 | inactive | inactive | inactive | inactive | inactive | inactive | inactive | inactive | inactive | inactive | inactive | inactive | inactive | inactive | inactive | inactive | inactive | – | inactive | –
CC(C)(c1cc(Br)c(OCC(Br)CBr)c(Br)c1)c1cc(Br)c(OCC(Br)CBr)c(Br)c1 (stereo not drawn) | inactive | inactive | inactive | inactive | inactive | inactive | inactive | inactive | inactive | inactive | inactive | inactive | – | inactive | inactive | inactive | inactive | inactive | inactive | –
CCC(CC)(CC(=O)Nc1cccc(/C=C/c2nc(C3CCC3)cs2)c1)C(=O)O | inactive | inactive | inactive | inactive | inactive | inactive | inactive | inactive | inactive | inactive | inactive | inactive | – | inactive | – | inactive | – | inactive | inactive | inactive
NC(=S)NC(N)=S | inactive | inactive | inactive | inactive | inactive | inactive | inactive | inactive | inactive | inactive | inactive | inactive | inactive | inactive | inactive | inactive | inactive | inactive | inactive | –
CC(=O)Oc1cc2c(s1)CCN(C(C(=O)C1CC1)c1ccccc1F)C2 (stereo not drawn) | inactive | inactive | inactive | inactive | inactive | inactive | inactive | inactive | inactive | inactive | inactive | inactive | – | inactive | inactive | inactive | inactive | inactive | inactive | inactive
CCN(CC)c1ccc2c(-c3ccc(S(=O)(=O)O)cc3S(=O)(=O)[O-])c3ccc(=[N+](CC)CC)cc-3oc2c1 | inactive | inactive | inactive | inactive | inactive | inactive | inactive | inactive | inactive | inactive | 12.6 µM (active) | 25.1 µM (active) | 22.4 µM (active) | – | 12.6 µM (active) | 9.99 µM (active) | 11.2 µM (active) | – | – | –
O=C(O)c1cccc(C(F)(F)F)c1 | inactive | inactive | inactive | inactive | inactive | inactive | inactive | inactive | inactive | inactive | inactive | inactive | – | inactive | inactive | inactive | inactive | inactive | inactive | –
CCCCCCCCCCCCCC[N+](C)(C)Cc1ccccc1 | 39.5 µM (active) and 19 µM (active) and 17.8 mM (active) | inactive | 35.2 µM (active) and 15.1 µM (active) and 14.1 mM (active) | 55.8 µM (active) and 21.3 µM (active) and 20 mM (active) | 49.7 µM (active) and 21.3 µM (active) and 17.8 mM (active) | 5.58 µM (active) and 6.74 µM (active) and 5.01 mM (active) | 49.7 µM (active) and 20 mM (active) | 44.3 µM (active) and 23.9 µM (active) and 20 mM (active) | inactive | 26.8 µM (active) and 20 mM (active) | inactive | 49.3 µM (active) | – | inactive | inactive | 24.7 µM (active) | – | inactive | 27.7 µM (active) and 15.8 mM (active) | inactive
CC(=O)c1ccc(C(C)=O)cc1 | inactive | inactive | inactive | inactive | inactive | inactive | inactive | inactive | inactive | inactive | inactive | inactive | inactive | inactive | inactive | inactive | inactive | inactive | – | –
CC1=CCC(=C(C)C)CC1 | inactive | inactive | inactive | inactive | inactive | inactive | inactive | inactive | inactive | inactive | inactive | inactive | – | inactive | inactive | inactive | inactive | – | inactive | –
Nc1nc(-c2ccccc2)cs1 | inactive | inactive | inactive | inactive | inactive | inactive | inactive | inactive | – | inactive | inactive | inactive | – | 21.6 µM (active) | inactive | inactive | – | inactive | – | –
COC(=O)c1ccccc1C | inactive | inactive | inactive | inactive | inactive | inactive | inactive | inactive | – | inactive | inactive | inactive | – | inactive | inactive | inactive | inactive | inactive | inactive | –
